The list is not random: actives were taken first. Their share in the collection is about 18%.
VP16 counter – counter-screen for ROR gamma inhibitors: Gal4-VP16 reporter; Drosophila S2 Gal4-VP16 UAS-luciferase, luminescence, 20 h; Potency, µM (top dose mostly 53.6 µM), for inactives: top-dose activity, negative = inhibition, usual class: inhibitors; AID 2546; hit rate 3.5% among 310,000;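 further: Gal4-VP16 expression switched on by copper sulfate through the metallothionein promoter; potency means the concentration at half of the fitted maximal effect; nearly all actives have a fitted effect of over 50% in size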
DT40 TDP1 CPT – DT40-hTDP1 cell growth loss with CPT; chicken DT40 Tdp1-/-;hTDP1 cells + 20 nM CPT, ATP luminescence, 48 h; Potency, µM (doses to about 46.2 µM), inactives show at the highest dose activity change, negative = growth inhibition, most hits filed as inhibitors; AID 686979; hit rate 12% among 420,000; further: potency means the concentration at half of the fitted maximal effect; nearly all actives have a fitted effect of over 55% in size
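Chicken DT40 Tdp1-/- cells complemented with human TDP1, 400 cells/well, exposed to compounds plus 20 nM camptothecin for at least 48 h at 37 C; viability read as ATP content by CellTiter-Glo luminescence.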
TDP1 cell noCPT – qHTS for Inhibitors of human tyrosyl-DNA phosphodiesterase 1 (TDP1): qHTS in cells in absence of CPT. AID 686978, 2013. DT40 Tdp1-/- hTDP1 cells, no CPT, ATP luminescence, 48 h. hit rate 15% among 420,000. Potency, µM (series often up to 46.2 µM), for inactives: at the top dose activity change, negative = growth inhibition, actives largely listed as inhibitors; further: potency means the concentration at half of the fitted maximal effect; nearly all actives have a fitted effect of over 55% in size
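Stably hTDP1-transfected Tdp1-null chicken DT40 cells were treated with library compounds minus camptothecin and grown for at least 48 hr at 37 °C, after which cellular ATP was quantified by luminescence.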
IL1B secr inh – blocks inflammasome-driven IL-1 beta release; activity change, % at 57.5 µM; hit rate 4.7% among 360,000; THP-1 LPS/ATP IL-1B secretion, AlphaLISA, 16 h; active compounds read low; in the data active means activity change below about -50%; inconclusive means mostly about -30% to -49%
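THP-1 cells pretreated 1 hr with compounds (up to 57.5 uM final), then stimulated with LPS (250 ng/mL final) plus ATP (1.25 mM final); secreted IL-1B measured by AlphaLISA after 16 hr, decreased signal indicating inhibition.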
RORgamma inh – blocks mouse ROR gamma transcriptional activity. Drosophila S2 Gal4-RORgamma UAS-luciferase reporter, 20 h. hit rate 5.4% among 310,000. AID 2551. P51450. Potency, µM (titrated, usually from 53.6 µM), inactives show at the top dose activity change, negative = inhibition, hits mostly inhibitors; further: potency means the concentration at half of the fitted maximal effect; nearly all actives have a fitted effect of over 60% in size
Target sequence (P51450 whole entry, looked up, the tested form may be a part): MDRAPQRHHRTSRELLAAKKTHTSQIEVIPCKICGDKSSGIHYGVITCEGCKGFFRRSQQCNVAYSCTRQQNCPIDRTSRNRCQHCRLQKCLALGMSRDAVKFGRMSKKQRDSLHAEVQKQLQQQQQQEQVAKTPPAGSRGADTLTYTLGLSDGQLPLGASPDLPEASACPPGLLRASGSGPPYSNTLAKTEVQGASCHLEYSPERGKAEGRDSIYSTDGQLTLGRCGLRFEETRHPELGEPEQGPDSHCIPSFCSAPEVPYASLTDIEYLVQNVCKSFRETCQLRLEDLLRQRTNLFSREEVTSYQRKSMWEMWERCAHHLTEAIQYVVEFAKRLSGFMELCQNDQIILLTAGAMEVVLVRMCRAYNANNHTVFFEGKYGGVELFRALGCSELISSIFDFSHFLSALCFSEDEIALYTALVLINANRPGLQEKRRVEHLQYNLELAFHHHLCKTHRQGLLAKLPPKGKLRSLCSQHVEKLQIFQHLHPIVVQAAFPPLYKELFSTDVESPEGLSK
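Compounds are pin-transferred onto Drosophila Schneider cells expressing a copper-inducible Gal4–ROR gamma transactivation domain fusion. After 1 hr, copper sulfate is added to 700 uM final; luciferase is read 20 hr later.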
LDHA block – LDHA (human) enzyme inhibition | purified LDHA, NADH/diaphorase-resazurin fluorescence; active compounds read low | activity change, % (values are at about 110 or 230 µM) | hit rate 0.15% among 480,000; in the data active means activity change below about -30%; inconclusive means mostly about -25% to -30%;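 further: plate controls were DMSO wells for no effect and wells without enzyme for full effect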
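Remaining NADH was detected by diaphorase (0.133 mg/mL) converting 37 µM resazurin to fluorescent resorufin, read at 0 and 20 minutes. The preceding 5-minute room-temperature reaction used 2 nM LDHA, 0.2 mM sodium pyruvate and 0.06 mM NADH at pH 7.4.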
An asterisk follows results filed as active; ! = not confirmed by another sample; [ ] = dose if it differs, or a comment. Unless noted, the call rests on the fitted dose curve; in most records, active means well fitted curve in the direction sought with a large enough effect; inconclusive means small, poorly fitted or top-dose-only effect, or another doubt; inactive means no such curve, though single readings can be large; an effect the other way counts as inactive or inconclusive. Unless noted, on the % scale 0 is the no-effect control and ±100 the full control effect.

Screening Cc1ccc2nc(Cl)c(/C=N/Nc3ccc(C(=O)O)cc3)cc2c1 returned VP16 counter 7.08µM*, DT40 TDP1 CPT -6.1%, TDP1 cell noCPT inconclusive, IL1B secr inh 30.0, RORgamma inh 3.16µM* and LDHA block -8.9.
`Fc1ccc(NC2=NCCCCC2)cc1` gave VP16 counter 1.6%, DT40 TDP1 CPT 2.9%, TDP1 cell noCPT -3.4%, IL1B secr inh 7.5, RORgamma inh -1.1% and LDHA block -10.7.
CN(CCC(=O)c1cccs1)CCC(=O)c1cccs1 was read as LDHA block -0.4.
Screening C/C(O)=C(\N=Nc1cc(C)ccc1O)C(N)=O returned VP16 counter -8.9%, DT40 TDP1 CPT inconclusive, TDP1 cell noCPT 20.6µM*, IL1B secr inh 30.2, RORgamma inh inconclusive and LDHA block 7.2.
`COc1ccc(NC(=O)CSc2nc(C)c3c(c2C#N)CCCC3)cc1` gave VP16 counter -3.1%, DT40 TDP1 CPT inconclusive, TDP1 cell noCPT -12.4%, IL1B secr inh -2.2, RORgamma inh -14.6% and LDHA block 4.7.
CS(=O)(=O)Nc1ccc(C(=O)Nc2ccc3ccccc3c2)cc1 was read as VP16 counter 7.7%, DT40 TDP1 CPT 2.91µM*, TDP1 cell noCPT 5.17µM*, IL1B secr inh 15.8, RORgamma inh 35.6%[1.91 µM] and LDHA block -2.2.
CCn1c(C)nc2cc(C(=O)NNC(=O)c3ccc(C)cc3)ccc21 was read as DT40 TDP1 CPT -3.0%, TDP1 cell noCPT -23.1%, IL1B secr inh 9.7 and LDHA block 0.1.
Screening CCOC(=O)C(C)/C(C)=N/NC(N)=S (stereo unspecified) returned VP16 counter 1.26µM*, DT40 TDP1 CPT 18.4µM*, TDP1 cell noCPT inconclusive, IL1B secr inh -60.1*, RORgamma inh 0.708µM* and LDHA block -5.3.
For O=c1[nH]nc(Cc2ccc(-c3cccc(Cl)c3)o2)c2ccccc12 the results were VP16 counter -6.1%, DT40 TDP1 CPT 16.4µM*, TDP1 cell noCPT inconclusive, IL1B secr inh 53.3, RORgamma inh 15.7% and LDHA block 5.0.
For COc1ccc(Br)cc1CNC(=O)c1ccc(-n2c(C)cc3c2CCC(C)C3)cc1 (stereo unspecified) the results were DT40 TDP1 CPT 23.1µM*, TDP1 cell noCPT 18.4µM* and LDHA block 11.4.
For CCc1ccc(C2c3cccn3-c3c(c(C)nn3-c3ccccc3)CN2C(=O)NCC(=O)OC)cc1 (stereo unspecified) the results were LDHA block 0.3.
`Cc1ccc(C(=O)C=CNNC(=O)c2ccccc2)cc1` gave VP16 counter 7.08µM*, DT40 TDP1 CPT inconclusive, TDP1 cell noCPT inconclusive, IL1B secr inh 6.1, RORgamma inh 12.6µM* and LDHA block -3.1.
For Nc1ncc([N+](=O)[O-])c(Oc2ccccc2F)n1 the results were VP16 counter -1.4%, DT40 TDP1 CPT -8.8%, TDP1 cell noCPT -7.2%, IL1B secr inh 6.1, RORgamma inh -14.7% and LDHA block -2.7.
Screening CCO[C@H]1OC(C(=O)N2CCN(Cc3ccccc3)CC2)=C[C@@H](C)[C@@H]1CCCO returned VP16 counter 7.3%, DT40 TDP1 CPT inconclusive, TDP1 cell noCPT inconclusive, IL1B secr inh 9.5, RORgamma inh 13.5% and LDHA block -0.1.
For Cc1c(NCc2nc(-c3cccs3)no2)cccc1-n1cnnn1 the results were LDHA block 0.4.
For COc1ccc(SC[C@H](Cc2ccccc2)N2CC[C@@H](C(C)(C)C)CCC2=O)cc1 the results were DT40 TDP1 CPT 18.4µM*, TDP1 cell noCPT inconclusive, IL1B secr inh -50.8* and LDHA block 1.0.
For COc1ccc2cc(CN(C(=O)Nc3ccccc3OC)C3CCCC3)c(=O)[nH]c2c1 the results were VP16 counter -13.0%, DT40 TDP1 CPT inconclusive, TDP1 cell noCPT inconclusive, IL1B secr inh inconclusive, RORgamma inh 15.2% and LDHA block 2.0.
For CCCn1c2ccccc2c2cnn(CC(=O)NCCc3ccccc3)c(=O)c21 the results were DT40 TDP1 CPT 23.1µM*, TDP1 cell noCPT inconclusive and LDHA block -4.7.
For Cn1c(C(=O)O)c(C=O)c2ccccc21 the results were VP16 counter -9.3%, DT40 TDP1 CPT -7.6%, TDP1 cell noCPT 15.7%, IL1B secr inh -70.4*, RORgamma inh 0.5% and LDHA block -1.0.
Screening Cc1ccc(OCC(=O)NCCc2nc3ccccc3[nH]2)c(C)c1 returned VP16 counter -5.8%, DT40 TDP1 CPT inconclusive, TDP1 cell noCPT -25.0%, IL1B secr inh -2.3, RORgamma inh 0.7% and LDHA block 6.8.
For C=CCNC(=O)Nc1ccc2nc(C)sc2c1 the results were VP16 counter -14.3%, DT40 TDP1 CPT 16.4µM*, TDP1 cell noCPT inconclusive, IL1B secr inh -26.9, RORgamma inh -2.0% and LDHA block -0.7.
CC(C)(C)c1cc(CNC2CS(=O)(=O)C[C@@H]2O)cc(C(C)(C)C)c1O (stereo partly specified) was read as VP16 counter -12.7%, DT40 TDP1 CPT 14.6µM*, TDP1 cell noCPT 16.4µM*, IL1B secr inh -1.6, RORgamma inh -22.1% and LDHA block 1.5.
Cn1c(=O)c2c(nc(Cl)n2CC(=O)N2CCCCC2)n(C)c1=O was read as VP16 counter -11.3%[10 µM], DT40 TDP1 CPT 6.2%, TDP1 cell noCPT -7.3%, IL1B secr inh 19.1, RORgamma inh 26.3% and LDHA block 1.3.
COc1ccc(NC(=O)C(Cc2ccccc2)n2cccc2)c(OC)c1 (stereo unspecified) was read as VP16 counter 1.5%, DT40 TDP1 CPT 23.1µM*!, TDP1 cell noCPT 18.4µM*!, IL1B secr inh -6.4, RORgamma inh inconclusive and LDHA block 0.1.
For O=C(Nc1cccc(S(=O)(=O)Nc2ccccc2Cl)c1)c1ccc(N2CCCC2)c([N+](=O)[O-])c1 the results were VP16 counter -9.1%, DT40 TDP1 CPT -1.8%, TDP1 cell noCPT -22.3%, IL1B secr inh 2.3, RORgamma inh inconclusive and LDHA block -6.8.
COc1cccc(C(C(=O)NC(C)(C)C)N(Cc2ccco2)C(=O)CCC(=O)Nc2cc(C)on2)c1OC (stereo unspecified) was read as VP16 counter 5.1%, DT40 TDP1 CPT 2.7%, TDP1 cell noCPT 29.1µM*, IL1B secr inh -12.2, RORgamma inh 35.6% and LDHA block -9.6.
`CC(C)C[C@@H](NC(=O)Nc1cccc(Cl)c1)C(=O)O` gave LDHA block -9.9.
For Cc1ccc(O)c(-c2cc(C(=O)Nc3ccc(S(=O)(=O)Nc4nc(C)cc(C)n4)cc3)[nH]n2)c1 the results were VP16 counter -27.0%, DT40 TDP1 CPT 0.7%, TDP1 cell noCPT -26.3%, IL1B secr inh 32.8, RORgamma inh inconclusive and LDHA block 1.9.
Screening CCN(CCCNC(=O)c1ccc(Sc2ccc(Cl)cc2)c(NC(C)=O)c1)c1ccccc1 returned DT40 TDP1 CPT inconclusive, TDP1 cell noCPT 23.1µM* and LDHA block 7.8.
CCC1(c2ccc(F)cc2)NC(=O)N(CC(=O)Nc2ccc(-c3nc4ccc(C)cc4s3)cc2)C1=O (stereo unspecified) was read as VP16 counter -13.8%, DT40 TDP1 CPT 13µM*, TDP1 cell noCPT 6.51µM*, IL1B secr inh 96.0, RORgamma inh 0.447µM* and LDHA block -6.3.

Screening data deposited in PubChem BioAssay by National Center for Advancing Translational Sciences (NCATS).
